Inconclusive results are not listed. Calls of active or inactive are those of the source. Unless noted, calls follow the shape of the dose curve; as a rule, active = well fitted curve in the direction sought with a large enough effect in the repeat runs; inconclusive = weak or mixed curves; inactive = no such curve, though single readings can be large; an effect the other way counts as inactive or inconclusive.
Tests used:
[1] = qHTS RealTime-Glo MT Cell Viability Assay in HepG2 cells - 16 hour (AID 1224885); also: nearly all actives have a fitted effect of over 50% in size
Procedure, shortened: (§1)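 Cells + NanoLuc/prosubstrate dispensed (600 cells/well) → 5 h at 37 C/5% CO2 → compounds in DMSO transferred → 40 h incubation at 37 C, luminescence read at 0, 8, 16, 24, 32, 40 h.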

[2] = qHTS RealTime-Glo MT Cell Viability Assay in HEK293 cells - 24 hour (AID 1224886); also: top concentration of the series differs between compounds; nearly all actives have a fitted effect of over 50% in size
Procedure, shortened: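 Tox21 10K qHTS, HEK293, 600 cells/well, RealTime-Glo reagent co-dispensed with cells; 5 h preincubation, compound by pintool, 37 C, luminescence at 0–40 h.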

[3] = qHTS RealTime-Glo MT Cell Viability Assay in HEK293 cells - 8 hour (AID 1224887); also: top concentration of the series differs between compounds; nearly all actives have a fitted effect of over 50% in size
Procedure, shortened: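 600 cells/well were plated with the nonlytic NanoLuc/prosubstrate reagent, pre-incubated 5 h, then given 23 nL of compound in DMSO. Incubation at 37 C for 40 h, with luminescence from viable-cell-reduced substrate read repeatedly from 0 h.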

[4] = A CellTox Green Cytotoxicity Assay to monitor cytotoxicity in HEK293 cells - 16 hour (AID 1224888); also: nearly all actives have a fitted effect of over 35% in size
Procedure, shortened: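 HEK293 cells, 600/well, were preincubated 5 hours and then exposed to compounds at 37 C for up to 40 hours. A cell-impermeant cyanine dye staining dead-cell DNA was read by fluorescence at 0, 8, 16, 24, 32 and 40 h time points.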

[5] = qHTS RealTime-Glo MT Cell Viability Assay in HepG2 cells - 0 hour (AID 1224889); also: nearly all actives have a fitted effect of over 50% in size
Procedure, shortened: as §1

[6] = A CellTox Green Cytotoxicity Assay to monitor cytotoxicity in HepG2 cells - 8 hour (AID 1224890); also: nearly all actives have a fitted effect of over 45% in size
Procedure, shortened: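 HepG2 cells, 600/well, preincubated 5 h with CellTox Green dye, then exposed to Tox21 compounds in DMSO at 37 C for up to 40 h. Dead-cell DNA fluorescence read at the indicated time point.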

[7] = qHTS assay to identify small molecule antagonists of the estrogen receptor alpha (ER-alpha) signaling pathway using the BG1 cell line in the presence of 0.1 nM 17-beta-estradiol - cell viability counter screen (AID 1259241); also: nearly all actives have a fitted effect of over 40% in size
Procedure, shortened: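 Viability in VM7Luc4E2 cells after 22 hr compound exposure under 0.1 nM 17beta-estradiol stimulation, by CellTiter-Fluor.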

[8] = qHTS assay to identify small molecule antagonists of the androgen receptor (AR) signaling pathway using the MDA cell line in the presence of 0.5 nM R1881 - cell viability counter screen (AID 1259242); also: nearly all actives have a fitted effect of over 45% in size
Procedure, shortened: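 MDA-kb2 cells (MMTV-luciferase, AR/GR responsive) were treated with compounds plus 0.5 nM R1881 (final) for 16 hr at 37C, 0% CO2. Viability was then read in the same wells as live-cell protease fluorescence (CellTiter-Fluor, 30 min).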

[9] = molecular target: Androgen receptor (Homo sapiens) (UniProt P10275); assay: qHTS assay to identify small molecule antagonists of the androgen receptor (AR) signaling pathway using the MDA cell line in the presence of 0.5 nM R1881 (AID 1259243); also: nearly all actives have a fitted effect of over 50% in size
Sequence of Androgen receptor (Homo sapiens) (P10275 whole entry, looked up): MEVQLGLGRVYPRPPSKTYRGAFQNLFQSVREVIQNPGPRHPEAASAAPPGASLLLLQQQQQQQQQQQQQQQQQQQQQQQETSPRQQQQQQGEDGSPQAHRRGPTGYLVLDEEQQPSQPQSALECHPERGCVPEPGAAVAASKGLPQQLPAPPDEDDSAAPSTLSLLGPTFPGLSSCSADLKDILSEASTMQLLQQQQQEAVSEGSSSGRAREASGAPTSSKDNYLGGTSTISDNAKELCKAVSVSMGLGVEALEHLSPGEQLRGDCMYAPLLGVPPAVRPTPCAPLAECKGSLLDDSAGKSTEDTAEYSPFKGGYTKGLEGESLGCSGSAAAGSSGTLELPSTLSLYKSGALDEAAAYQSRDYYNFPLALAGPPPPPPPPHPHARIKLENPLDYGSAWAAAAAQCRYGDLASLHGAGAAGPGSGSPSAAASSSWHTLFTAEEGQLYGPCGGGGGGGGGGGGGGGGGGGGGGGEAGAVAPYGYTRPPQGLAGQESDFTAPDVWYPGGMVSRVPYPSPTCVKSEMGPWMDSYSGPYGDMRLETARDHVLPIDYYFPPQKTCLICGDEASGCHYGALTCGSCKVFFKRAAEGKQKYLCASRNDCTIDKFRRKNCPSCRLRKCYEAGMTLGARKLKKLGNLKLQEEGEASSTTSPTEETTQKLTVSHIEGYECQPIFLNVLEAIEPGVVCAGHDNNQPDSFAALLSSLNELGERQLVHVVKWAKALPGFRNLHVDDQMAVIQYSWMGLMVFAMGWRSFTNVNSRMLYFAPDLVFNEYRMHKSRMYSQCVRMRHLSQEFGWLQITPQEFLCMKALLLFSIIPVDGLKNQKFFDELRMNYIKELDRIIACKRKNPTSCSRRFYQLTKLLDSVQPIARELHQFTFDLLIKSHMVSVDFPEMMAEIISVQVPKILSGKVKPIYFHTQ
Procedure, shortened: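 MDA-kb2 cells (MMTV-luciferase, responsive to AR and GR) at 3,000/well, rested 5 h at 37C, 0% CO2, then given compounds plus 0.5 nM R1881 (final) for 16 hr. Luciferase read with ONE-Glo after 30 min at room temperature.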

[10] = molecular target: Estrogen receptor (Homo sapiens) (UniProt P03372); assay: qHTS assay to identify small molecule antagonists of the estrogen receptor alpha (ER-alpha) signaling pathway using the BG1 cell line in the presence of 0.1 nM 17-beta-estradiol (AID 1259244); also: nearly all actives have a fitted effect of over 50% in size
Sequence of Estrogen receptor (Homo sapiens) (P03372 whole entry, looked up): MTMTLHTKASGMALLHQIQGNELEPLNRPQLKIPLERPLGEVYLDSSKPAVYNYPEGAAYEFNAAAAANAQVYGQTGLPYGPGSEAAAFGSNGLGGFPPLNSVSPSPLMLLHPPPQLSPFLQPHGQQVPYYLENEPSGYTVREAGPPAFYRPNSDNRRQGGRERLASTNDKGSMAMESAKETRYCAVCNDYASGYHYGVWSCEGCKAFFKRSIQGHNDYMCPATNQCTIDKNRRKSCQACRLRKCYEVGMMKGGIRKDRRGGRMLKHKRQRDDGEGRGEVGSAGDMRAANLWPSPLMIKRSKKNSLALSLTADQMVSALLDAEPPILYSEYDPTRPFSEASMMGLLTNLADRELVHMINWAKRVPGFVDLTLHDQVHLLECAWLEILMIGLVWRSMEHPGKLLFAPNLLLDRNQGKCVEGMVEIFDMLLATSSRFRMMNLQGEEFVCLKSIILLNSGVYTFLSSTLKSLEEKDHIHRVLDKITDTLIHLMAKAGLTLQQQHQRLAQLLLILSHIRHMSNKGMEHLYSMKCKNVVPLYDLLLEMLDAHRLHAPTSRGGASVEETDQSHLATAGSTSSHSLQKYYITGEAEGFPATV
Procedure, shortened: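 VM7Luc4E2 cells (endogenous full-length ER-alpha, 4×ERE-luciferase), kept 5 days in phenol red-free, charcoal-stripped FBS medium; 4,000 cells/well. Compounds added with 0.1 nM (final) 17beta-estradiol, 22 hr at 37C; luminescence read with ONE-Glo after 30 min.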

[11] = qHTS assay to identify small molecule HDAC inhibitors (AID 1259364); also: top concentration of the series differs between compounds; nearly all actives have a fitted effect of over 45% in size
Procedure, shortened: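 Wild-type HCT-116 cells, plated overnight at 37 C, exposed to compounds 2 hr at 37 C; luminogenic HDAC-Glo substrate then added 30 min at room temperature. Luminescence reports relative endogenous class I/II HDAC activity.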

[12] = qHTS assay to identify small molecule HDAC inhibitors - cell viability counter screen (AID 1259365)
Procedure, shortened: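 Cytotoxicity was gauged in wild-type HCT-116 cells after a brief 2hr treatment with DMSO-dissolved compounds at 37C and 5% CO2, using CellTiter-Glo luminescence developed for 30min at room temperature.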

[13] = qHTS assay to identify small molecule agonists of the sonic hedgehog signaling (Shh) pathway - cell viability counter screen (AID 1259366); also: nearly all actives have a fitted effect of over 50% in size
Procedure, shortened: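 Stable Gli1-Luc NIH/3T3 clone, 2,000 cells/well. Compound exposure 24hr at 37C. Read-out: CellTiter-Fluor fluorescence.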

[14] = qHTS assay to identify small molecule antagonists of the sonic hedgehog signaling (Shh) pathway - cell viability counter screen (AID 1259367); also: nearly all actives have a fitted effect of over 55% in size
Procedure, shortened: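 NIH/3T3-derived Gli1-Luc reporter cells (2,000 per well) rested 4 hr at 37 C, then received DMSO compounds plus conditioned medium. After 23 hr of treatment, CellTiter-Fluor was added for 1 hr at 37C and fluorescence read.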

[15] = qHTS assay to identify small molecule agonists of the sonic hedgehog signaling (Shh) pathway (AID 1259368; calls by dose curve;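 also: NIH/3T3-derived 3T3Gli1-Luc cells carrying a stable Gli1-driven firefly luciferase reporter; series mostly up to about 92 µM; nearly all actives have a fitted effect of over 15% in size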)
Procedure, shortened: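 NIH/3T3-derived 3T3Gli1-Luc cells with stably integrated Gli1-driven firefly luciferase, 2,000 cells/well, compounds added after 4 hr. Incubated 24 hr at 37C, 5% CO2; luminescence read after 30 min with luciferase reagent at room temperature.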

[16] = qHTS assay to identify small molecule antagonists of the sonic hedgehog signaling (Shh) pathway (AID 1259369; calls by dose curve; also: nearly all actives have a fitted effect of over 45% in size)
Procedure, shortened: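 NIH/3T3-derived Gli1-Luc reporter cells plated 4 h, dosed with compound, then stimulated with conditioned medium for 24 h at 37 C. Firefly luciferase luminescence read after 30 min with detection reagent at room temperature.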

[17] = molecular target: Estrogen receptor beta (Homo sapiens) (UniProt Q92731); assay: qHTS assay to identify small molecule agonists of the estrogen receptor beta (ER-beta) signaling pathway (AID 1259377; active = well fitted activation curve with a large enough effect in the signal ratio in the repeat runs, not every such curve was filed as active; the % refers to the signal ratio)
Sequence of Estrogen receptor beta (Homo sapiens) (Q92731 whole entry, looked up): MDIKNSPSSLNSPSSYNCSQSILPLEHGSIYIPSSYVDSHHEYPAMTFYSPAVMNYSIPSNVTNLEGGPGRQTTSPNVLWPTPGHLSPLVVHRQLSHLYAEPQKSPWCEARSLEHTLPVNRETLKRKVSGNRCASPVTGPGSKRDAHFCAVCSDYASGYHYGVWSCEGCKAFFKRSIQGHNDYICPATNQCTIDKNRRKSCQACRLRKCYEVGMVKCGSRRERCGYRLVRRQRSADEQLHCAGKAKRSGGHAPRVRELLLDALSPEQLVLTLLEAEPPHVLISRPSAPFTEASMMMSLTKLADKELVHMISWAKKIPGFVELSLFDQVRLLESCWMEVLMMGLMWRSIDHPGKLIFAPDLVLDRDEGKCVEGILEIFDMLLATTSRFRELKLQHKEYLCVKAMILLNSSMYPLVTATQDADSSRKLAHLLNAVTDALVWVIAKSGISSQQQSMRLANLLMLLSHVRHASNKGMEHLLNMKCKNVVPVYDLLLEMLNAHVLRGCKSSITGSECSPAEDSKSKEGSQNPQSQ
Procedure, shortened: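 Measured by fluorescence intensity from a B/G FRET beta-lactamase substrate (2 h, room temperature) in ER-beta-UAS-bla HEK293T cells treated with DMSO-dissolved compounds for 16 hr at 37C and 5% CO2.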

[18] = molecular target: Estrogen receptor beta (Homo sapiens) (UniProt Q92731); assay: qHTS assay to identify small molecule antagonists of the estrogen receptor beta (ER-beta) signaling pathway (AID 1259378; active = well fitted inhibition curve with a large enough effect in the signal ratio in the repeat runs, not every such curve was filed as active; the % refers to the signal ratio)
Procedure, shortened: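 ER-beta-UAS-bla HEK293T (GripTite) cells in 2% charcoal-stripped FBS medium were preincubated 6 hr at 37C, dosed with compound, then stimulated with 1 nM E2 (final) for 16 hr; beta-lactamase reporter read by B/G FRET fluorescence after 2 hr substrate loading.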

[19] = qHTS assay to identify small molecule agonists of the androgen receptor (AR) signaling pathway in the presence of an antagonist - cell viability counter screen (AID 1259379);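 also: MDA-kb2 human breast cancer cells carrying an MMTV luciferase reporter; series mostly up to about 92 µM; nearly all actives have a fitted effect of over 25% in size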
Procedure, shortened: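 MDA-kb2 cells (MMTV-luciferase, AR/GR), 3,000/well, 5 h attachment, then 3.0 µM nilutamide (final) and compounds at 15 concentrations. Viability by CellTiter-Fluor fluorescence after 16 h at 37 °C, 0% CO2, in the reporter wells.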

Measured: Potency

Clc1ccc2c(Cl)ccnc2c1
not listed: [19]
inactive: all other assays above

CCN(CC)c1ccc(C=O)c(O)c1
not listed: [9] | [17] | [18] | [19]
inactive: all other assays above

C/C=C/C(=O)C1=C(C)C=CCC1(C)C
not listed: [17] | [18]
inactive: all other assays above

NC(=O)C1CO1 (centres undefined)
inactive: all assays above

Source: PubChem BioAssay (Tox21)
